# From PubChem BioAssay AID492952 (Southern Research Specialized Biocontainment Screening …, 2010)
# Among all 2,300 compounds or so, about 1,500 (65%) were called active. How the calls were made is not given here. So high a share suggests a set chosen from earlier hits. The list shows a part of the results. Measured potencies and affinities stand elsewhere.
# Assay: replicating M. tuberculosis growth inhibition, dose response, non-replicating M. tuberculosis project, H37Rv (AID 492952);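 further: Mycobacterium tuberculosis grown in culture; growth inhibition read after a week of incubation; 0% = bacteria alone untreated and 100% = bacteria with high antibiotic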
# Conditions: series mostly up to 50 µM; inhibition: at the top concentration
row,Structure (SMILES),inhibition
1,Cn1c(SCCOc2cccc(Cl)c2)nnc1-c1ccncc1,-0.26% (inactive)
2,Cc1ccc(S(=O)(=O)NCC(=O)OCCOc2cccc(Cl)c2)cc1,7.77% (inactive)
3,CN(CCS(=O)(=O)c1ccc(Cl)cc1)Cc1cccnc1,1.79% (inactive)
4,Cc1ccc(NC(=O)CCSc2nnc(-c3ccco3)o2)cc1,-17.6% (inactive)
5,CCCn1nnnc1NCc1ccc(C(C)C)cc1,2.16% (inactive)
6,CCCn1nnnc1NCc1ccc(CC)cc1,5.44% (inactive)
7,CCCn1nnnc1NC(=O)COc1ccc(Br)cc1,4.6% (inactive)
8,Cc1ccc(-c2nnc(NC3CCCC3)s2)cc1,9.87% (inactive)
9,Oc1c(Br)cc(Br)cc1/C=N/c1nccs1,1.77% (inactive)
10,O=C(NCc1ccc(F)cc1)c1ccc(Br)o1,-8.86% (inactive)
11,Cc1cccc(NCc2nnc(-c3ccccc3)o2)c1C,6.77% (inactive)
12,Cc1cccc(NC(=O)c2n[nH]c([N+](=O)[O-])c2Br)c1C,6.95% (inactive)
13,C=C[C@]1(C)C=C2CCC3[C@](C)(CCC[C@@]3(C)C(=O)O)C2CC1 (stereo partly drawn),11.8% (inactive)
14,O=C(Nc1ccccc1N1CCN(C(=O)c2ccc(Cl)cc2)CC1)c1ccc([N+](=O)[O-])o1,9.94% (inactive)
15,CCn1nnc(NC(=O)c2ccc([N+](=O)[O-])o2)n1,7.33% (inactive)
16,CC1CCN(C(=O)C2COc3ccccc3O2)CC1 (stereo not drawn),-4.97% (inactive)
17,O=C(c1ccc(Br)o1)N1CCC(Cc2ccccc2)CC1,8.42% (inactive)
18,O=C1NC2(CCC3(CC2)OCCO3)NN1c1ccc(Cl)cc1,-1.65% (inactive)
19,NC(=O)c1ccc(-c2ccc(Br)cc2)o1,17.1% (inactive)
20,O=C(COC(=O)Cc1ccc(Br)cc1)Nc1ccc(N2CCOCC2)cc1,3.83% (inactive)
21,O=C(NC1=NCCS1)c1ccc(-c2ccc(Cl)cc2)o1,17.6% (inactive)
22,Cc1c(NC(=O)c2coc(=O)c(Br)c2)c(=O)n(-c2ccccc2)n1C,-3.48% (inactive)
23,COc1ccc(C(=O)COC(=O)CCC(=O)c2cccs2)cc1,7.37% (inactive)
24,COc1ccc(N=N/C(=C\O)C(=O)c2cccs2)cc1,-1.77% (inactive)
25,CC(CCc1ccccc1)NC(=O)COC(=O)c1cccs1 (stereo not drawn),7.79% (inactive)
26,CC(C)(NO)/C(=N\O)c1ccccc1,-0.87% (inactive)

row,Structure (SMILES),inhibition
1,CCc1cc(C(c2ccncc2)N2CCN(C)CC2)c(NC(=O)c2ccccc2)s1 (stereo not drawn),-2.97% (inactive)
2,CCC1CCc2sc(C(=O)NCC3CCCO3)cc2C1 (stereo not drawn),-2.23% (inactive)
3,COc1ccccc1N1CCN(C(=O)CCn2c(=O)[nH]c3ccsc3c2=O)CC1,4.43% (inactive)
4,CC(C)(C)c1ccc(C(=O)N2CCCC2)s1,1.22% (inactive)
5,CC(=O)Oc1ccc(N(C(C)=O)S(=O)(=O)c2cccs2)c2ccccc12,0.62% (inactive)
6,COc1cccc(OCC(=O)NNC(=O)c2cccs2)c1,-1.49% (inactive)
7,COc1ccc(-c2nc(C=O)cs2)cc1,24.4% (inactive)
8,COc1ccc(-c2cc(O)cc(O)c2)cc1,0.3% (inactive)
9,CCc1ccc(C(C)NC(=O)C2CCCO2)cc1 (stereo not drawn),-2.83% (inactive)
10,Cc1ccc2cc(/C=N/NC(=O)[C@H](C)NC(=O)OC(C)(C)C)c(Cl)nc2c1,4.71% (inactive)
11,CCOc1ccc(NC(=O)CCc2ccc(C)o2)cc1,6.91% (inactive)
12,NC(N)=N/N=C/c1cccc([N+](=O)[O-])c1O,-3.2% (inactive)
13,Cc1cccc(NC(=O)CO/N=C/c2ccc3c(c2)OCO3)c1,18% (inactive)
14,COCC(=O)Nc1ccccc1NC(C)=O,-2.75% (inactive)
15,COc1ccc(C(=O)CCNc2ccc(F)cc2)cc1,-0.64% (inactive)
16,CCOC(=O)C(=CNNc1cccc(Cl)c1)C(=O)OCC,5.8% (inactive)
17,CCc1nnc(NC(=O)CN2CCN(Cc3ccc(F)cc3)CC2)s1,-1.34% (inactive)
18,O=C(CN1CCN(c2ccccc2)CC1)Nc1nnc(-c2ccccc2)s1,1.95% (inactive)
19,CCOC(=O)c1ccc(NC2OC(=O)c3ccccc32)cc1 (stereo not drawn),6.55% (inactive)
20,O=C(O)c1ccccc1C(=O)NNc1ccc(F)cc1,0.91% (inactive)
21,CCOC(=O)c1ccc(N=C(CC)c2c(O)n(C)c(=O)n(C)c2=O)cc1,4.28% (inactive)
22,Nc1scc(-c2ccncc2)c1Cl,3.7% (inactive)
23,CC(C)Oc1ccc(CNC(=O)Oc2ccccc2)cc1,0.25% (inactive)
24,COc1ccc(C(C)NC(=O)CCc2ccccc2)cc1 (stereo not drawn),0.5% (inactive)
25,C/C(=N\NC(=O)c1ccccc1O)C1C(=O)c2ccccc2C1=O,-0.04% (inactive)
26,O=C(O)CCCCCN1C(=O)CSC1=S,24% (inactive)

row,Structure (SMILES),inhibition
1,Cc1cccc(CC(=O)NCC2CCCCC2)c1,-1.82% (inactive)
2,Clc1ccccc1CSc1nnc([C@@H]2CCCN2)o1,3.84% (inactive)
3,S=c1[nH]c2ccccc2o1,-5.96% (inactive)
4,Cc1ccc(CNCc2cc(Cl)ccc2O)cc1,5.45% (inactive)
5,Cc1cc(OCCOCCNCc2ccccc2)ccc1C(C)C,18.1% (inactive)
6,COc1ccc(NCC(=O)N2CCCC2)cc1Cl,12.3% (inactive)
7,CCc1ccc(NC(=O)CCc2ccc(C)o2)cc1,-10.7% (inactive)
8,CC(=O)c1ccc(NC(=O)CCc2ccc(C)o2)cc1,-4.59% (inactive)
9,FC(F)(F)c1nc(SCc2ccc(Cl)cc2Cl)n[nH]1,1.2% (inactive)
10,CCCCOc1ccc(CSCCN)cc1Cl,-9.05% (inactive)
11,Clc1ccc(SCCCCn2ccnc2)cc1,9.6% (inactive)
12,Cc1ccc(OCCCCn2ccnc2)c([N+](=O)[O-])c1,0.31% (inactive)
13,CCc1ccc(OCCCC(=O)Nc2nccs2)cc1,3.19% (inactive)
14,O=C(COc1ccc2ccccc2c1)NNC(=O)c1cccs1,4.45% (inactive)
15,CCCCCCCCCCn1cc(C(C)=O)c(=O)[nH]c1=O,-6.79% (inactive)
16,CCOC(=O)Cc1cc(=O)n2[nH]cc(-c3ccc(Cl)cc3)c2n1,16.1% (inactive)
17,CCOC(=O)C1(O)CC(C)=NN1C(=O)c1cccc(Br)c1 (stereo not drawn),2.82% (inactive)
18,N#Cc1ccc(N=c2ssnc2Cl)cc1,-4.86% (inactive)
19,CC1(C)C[C@H]2C=C(C=O)[C@]3(C=O)C[C@]3(C)[C@H]2C1,-4.11% (inactive)
20,CCc1nnc(N/N=C/c2c(F)cccc2Cl)n1N,2.29% (inactive)
21,CC(C)(C)c1cc(CN2CCC(O)CC2)cc(C(C)(C)C)c1O,2.57% (inactive)
22,O=C(COc1ccc(Cl)cc1)Nc1ccccc1Cl,-1.26% (inactive)
23,O=C(COc1ccc(Br)cc1)N/N=C1/SCC(=O)N1Cc1ccccc1,-21% (inactive)
24,COc1ccc(NC(=O)COc2ccc3c(c2)CCC3)cc1,1.64% (inactive)
25,O=C(COC(=O)c1cccc([N+](=O)[O-])c1)NCc1cccs1,18% (inactive)
26,Cc1ccc(OCC(=O)N2CCCc3ccccc32)cc1,-4.58% (inactive)

row,Structure (SMILES),inhibition
1,O=C(COc1ccc(Cl)cc1)OCC(=O)N1CCCc2ccccc21,5.36% (inactive)
2,Cn1c(SCc2c(F)cccc2Cl)nc2c(c1=O)SCC2,3.61% (inactive)
3,COc1cccc(/C=N/NC(=O)c2ccoc2C)c1O,20.1% (inactive)
4,Cc1ccc(C(=O)N/N=C/C=C/c2ccccc2)cc1,19.8% (inactive)
5,CCc1ccc(N=CC2=C(O)CC(c3ccco3)CC2=O)cc1 (stereo not drawn),3% (inactive)
6,CC(=O)N(c1nnc(-c2ccc(C)cc2)s1)C1CCCC1,20.1% (inactive)
7,O=C(NCCC1=CCCCC1)c1ccc(F)cc1,-3.67% (inactive)
8,O=C(NCCC1=CCCCC1)c1ccc(Br)o1,-0.64% (inactive)
9,COc1ccccc1-c1cc(SC)c(C#N)c(=O)o1,-0.91% (inactive)
10,COc1ccccc1-c1nnc(-c2ccc(C)cc2)o1,7.38% (inactive)
11,FC(F)(F)c1ccc(NCCc2ccccc2)nc1,-0.21% (inactive)
12,O=C(COC(=O)c1cccc(C(F)(F)F)c1)NCc1ccccc1,-2.81% (inactive)
13,CCOC(=O)Cc1csc(NC(=O)COc2ccc3c(c2)CCC3)n1,0.53% (inactive)
14,O=C(CNC(=O)c1ccc(Br)cc1)c1ccc(Br)cc1,23.6% (inactive)
15,Nc1nnc(SCCCC(=O)c2ccc(Br)cc2)s1,5.18% (inactive)
16,Cc1cccc(C)c1NC(=O)c1sc(N)nc1-c1ccccc1,-4.98% (inactive)
17,Cc1ccc(C(=O)N/N=C\c2ccc[nH]2)cn1,-5.12% (inactive)
18,COc1cccc(/C=N/N2C(=O)CSC2=S)c1O,-2.68% (inactive)
19,O=C(N/N=C\c1ccco1)c1cncc(Br)c1,16.6% (inactive)
20,Cc1ccc(C(=O)c2cncc(Br)c2)cc1,-7.1% (inactive)
21,Nn1c(SCCOc2ccc(Cl)cc2)nnc1-c1cccnc1,-2.3% (inactive)
22,CSCCC(=O)N1CCCC(N2CCN(c3cccc(C(F)(F)F)c3)CC2)C1 (stereo not drawn),4.08% (inactive)
23,CCCNC(=O)c1ccc(COc2ccc(C)cc2)o1,1.85% (inactive)
24,COC(=O)c1ccc(CO/N=C/c2ccc(OC)cc2)o1,4.34% (inactive)
25,Cc1cccc2c(CC(=O)O)noc12,1.24% (inactive)
26,O=C(NNc1ccc([N+](=O)[O-])cc1)c1ccccc1Cl,3.86% (inactive)

row,Structure (SMILES),inhibition
1,CC1(C)CC(=O)c2cc(C(=O)NNc3ccccc3)c(=O)n(-c3ccccc3)c2C1,14.9% (inactive)
2,Clc1ccc2c(N3CCCC3)ccnc2c1,-0.83% (inactive)
3,Cc1ccc(O)c(C(=O)c2cc(C#N)c(=O)n(-c3nccs3)c2)c1,4.6% (inactive)
4,Cn1c(=O)c2c(=O)cc(NNC(=O)CC#N)[nH]c2n(C)c1=O,3.96% (inactive)
5,Cc1ccc(/C=C2\SC(=S)N(C3CCS(=O)(=O)C3)C2=O)o1 (stereo not drawn),-0.18% (inactive)
6,O=C(COC(=O)c1cccs1)NCCC1=CCCCC1,1.34% (inactive)
7,Cc1ccsc1C(=O)OCC(=O)NCCC1=CCCCC1,2.87% (inactive)
8,O=C(Nc1nnc(-c2ccc(Cl)cc2)o1)c1cccc(N2C(=O)CCC2=O)c1,-1.86% (inactive)
9,O=C(c1ccc(Cl)cc1)c1nnc(-c2ccncc2)o1,-4.56% (inactive)
10,Cc1ccc(N=N/C(=C\O)C(=O)c2ccncc2)cc1,3.09% (inactive)
11,CC1(c2nnc(-c3ccccc3)o2)CC(c2ccc(Cl)cc2)=NO1 (stereo not drawn),-7% (inactive)
12,FC(F)(F)c1ccc(-c2nnc(-c3cccnc3)o2)cc1,5.31% (inactive)
13,CCOc1ccc(CC(=O)N2N=C(C)CC2(O)C(F)(F)F)cc1 (stereo not drawn),-10.6% (inactive)
14,CC1=NN(C(=O)COc2ccccc2)C(O)(c2ccccc2)C1 (stereo not drawn),2.02% (inactive)
15,Nc1nonc1C(=O)NCCN=Cc1cc(Cc2ccccc2)cc(Br)c1O,-2.49% (inactive)
16,Cc1nn(C)cc1/C=N/NC(=O)c1sc2ccccc2c1Cl,2.4% (inactive)
17,Cc1occc1C(=O)N/N=C/c1ccc[nH]1,4.32% (inactive)
18,Cc1cc(C(=O)N/N=C/C=C/c2ccccc2)c(C)o1,1.97% (inactive)
19,O=C1/C(=C/c2ccco2)CCC1C1CCCC1 (stereo not drawn),-2.45% (inactive)
20,Cc1cccc2nc(-c3cccnc3)c(NCCC(C)C)n12,5.38% (inactive)
21,CC1=NN(C(=O)c2ccc(C)o2)C(O)(c2ccccc2)C1 (stereo not drawn),20.8% (inactive)
22,Cc1ccc2nc3c(c(N)c2c1)CCN3c1ccccc1,11.9% (inactive)
23,CCc1ccc(OCC(=O)c2c(O)c3ccccc3oc2=O)cc1,4.28% (inactive)
24,O=C(CCC1CCCCC1)NCc1cccs1,4.16% (inactive)
